Records with an inconclusive call do not appear. Where a call stands in place of a potency, no number is given. Values without a mark were called inactive. Activity calls are given as the source filed them. Unless noted, the call rests on the fitted dose curve; in most records, active means well fitted curve in the direction sought with a large enough effect in the repeat runs; inconclusive means weak or mixed curves; inactive means no such curve, though single readings can be large; an effect the other way counts as inactive or inconclusive.
Assays:
[1] = qHTS assay to identify small molecule antagonists of the retinoid-related orphan receptor gamma (ROR-gamma) signaling pathway - cell viability counter screen (AID 1159520); further: nearly all actives have a fitted effect of over 50% in size; further: potency means the concentration at half of the fitted maximal effect
Method in brief: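 Tet-on ROR gamma CHO cells (1,000/well) were plated 4 hr, given compounds in DMSO for 2 hr at 37 C, then induced with 1 uM final doxycycline for 16 hr. Viability was read as ATP by CellTiter-Glo luminescence after 30 min.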

[2] = molecular target: Nuclear receptor ROR-gamma (Homo sapiens) (UniProt P51449); assay: qHTS assay to identify small molecule antagonists of the retinoid-related orphan receptor gamma (ROR-gamma) signaling pathway (AID 1159521; further: nearly all actives have a fitted effect of over 50% in size; further: potency means the concentration at half of the fitted maximal effect;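 on activity change, negative = inhibition: CHO cells with doxycycline inducible ROR-gamma driving an RORE luciferase reporter; top concentration of the series differs between compounds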)
Method in brief: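 Tet-on RORγ CHO cells carrying a ROR response element–luciferase reporter were pretreated with compounds for 2 h, then induced with 1 uM (final) doxycycline hyclate for 16 h at 37 C. Antagonism was read as decreased ONE-Glo luminescence.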

[3] = qHTS assay to identify small molecule agonists of the AP-1 signaling pathway - cell viability counter screen (AID 1159525; calls by dose curve; further: nearly all actives have a fitted effect of over 55% in size; further: potency means the concentration at half of the fitted maximal effect)
Method in brief: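 ME-180 AP-1-bla, 2500 cells/well, Opti-MEM + 0.5% dialyzed FBS; overnight 37 °C; cpd 15-pt titration, 5 h 37 °C; CellTiter-Glo 30 min RT; luminescence read; normalised to TOAB and DMSO controls.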

[4] = molecular target: Retinoic acid receptor RXR-alpha (Homo sapiens) (UniProt P19793); assay: qHTS assay to identify small molecule agonists of the RXR signaling pathway (AID 1159527; calls by dose curve; further: nearly all actives have a fitted effect of over 35% in size; further: potency means the concentration at half of the fitted maximal effect)
Method in brief: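 GeneBLAzer RXR-alpha-UAS-bla HEK 293T cells in medium with 2% charcoal-stripped FBS, pre-incubated 5 hr at 37 C, then exposed to compounds 16 hr. Beta-lactamase reporter read by FRET substrate, 2 hr room temperature, 460/530 nm emission.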

[5] = qHTS assay to identify small molecule agonists of the RXR signaling pathway - cell viability counter screen (AID 1159529); further: nearly all actives have a fitted effect of over 50% in size; further: potency means the concentration at half of the fitted maximal effect; on activity change, negative = cytotoxicity: series mostly up to about 77 µM
Method in brief: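 RXR-alpha-UAS-bla HEK 293T cells in medium with 2% charcoal-stripped FBS were preincubated 5 hr, then exposed to compounds for 16 hr at 37 C. Viability was read as CellTiter-Glo luminescence after 30 min at room temperature.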

[6] = qHTS assay to identify small molecule antagonists of the retinoid acid receptor (RAR) signaling pathway - cell viability counter screen (AID 1159551); further: nearly all actives have a fitted effect of over 35% in size; further: potency means the concentration at half of the fitted maximal effect
Method in brief: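 Seed C3RL4 cells; next day add compound, then retinol to 1 uM final; incubate 6 h at 37 C; add CellTiter-Glo; read luminescence after 30 min at RT.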

[7] = qHTS assay to identify small molecule antagonists of the vitamin D receptor (VDR) signaling pathway - cell viability counter screen (AID 743225); further: nearly all actives have a fitted effect of over 50% in size; further: potency means the concentration at half of the fitted maximal effect
Method in brief: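 VDR-bla HEK 293T cells, 4 h pre-incubation at 37C, then compound plus 1-alpha,25-dihydroxyvitamin D3 (3 nM final) for 16 h. After the beta-lactamase FRET read, CellTiter-Glo was added to the same wells; luminescence after 30 min at room temperature.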

[8] = qHTS assay to identify small molecule antagonists of the retinoic acid receptor (RAR) signaling pathway (AID 1159552; further: nearly all actives have a fitted effect of over 50% in size; further: potency means the concentration at half of the fitted maximal effect)
Method in brief: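 RARE-luc C3RL4 cells; cpds + 1 uM (final) retinol, 6 hr, 37 C/5% CO2; luciferase reagent, 30 min RT, luminescence readout. Inhibitors of retinol-driven signal scored.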

[9] = qHTS assay to identify small molecule agonists of the AP-1 signaling pathway (AID 1159526; calls by dose curve)
[10] = qHTS assay to identify small molecule agonists of the vitamin D receptor (VDR) signaling pathway - cell viability counter screen (AID 743224); further: nearly all actives have a fitted effect of over 50% in size; further: potency means the concentration at half of the fitted maximal effect; on activity change, negative = cytotoxicity: series mostly up to about 63 µM
Method in brief: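 Here cell health was gauged by luminescent ATP detection (CellTiter-Glo, 30 min RT) in VDR-bla cells that had been incubated with test compounds for 16 h at 37C and 5% CO2.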

Sequence of Retinoic acid receptor RXR-alpha (Homo sapiens) (P19793 whole entry, looked up): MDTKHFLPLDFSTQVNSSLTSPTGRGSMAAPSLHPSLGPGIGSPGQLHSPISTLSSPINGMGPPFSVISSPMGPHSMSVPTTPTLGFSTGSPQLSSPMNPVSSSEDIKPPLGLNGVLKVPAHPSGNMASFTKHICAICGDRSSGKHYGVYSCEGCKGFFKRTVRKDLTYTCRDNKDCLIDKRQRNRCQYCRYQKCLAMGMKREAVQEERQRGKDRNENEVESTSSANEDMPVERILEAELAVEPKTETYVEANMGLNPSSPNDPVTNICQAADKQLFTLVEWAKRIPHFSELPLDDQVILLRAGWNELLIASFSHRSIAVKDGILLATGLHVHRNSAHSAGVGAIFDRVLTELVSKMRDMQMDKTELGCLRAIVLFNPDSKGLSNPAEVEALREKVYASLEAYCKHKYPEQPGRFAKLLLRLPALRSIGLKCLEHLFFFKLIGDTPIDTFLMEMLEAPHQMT

## C=Cc1ccc(O)c(OC)c1
[1]
  Potency: inactive
[2]
  Potency: inactive
[3]
  Potency: inactive
[4]
  Potency: inactive
[5]
  Potency: inactive
[6]
  Potency: inactive

## CN1CC[C@H](c2c(O)cc(O)c3c(=O)cc(-c4ccccc4Cl)oc23)[C@H](O)C1
[7]
  Potency: inactive
[1]
  Potency: 0.237 µM (active)
[2]
  Potency: 0.298 µM (active)
[3]
  Potency: inactive
[5]
  Potency: inactive

## O=C1OC(O)C(C(Cl)Cl)=C1Cl (stereo not given)
[1]
  Potency: 7.07 µM (active)
[2]
  Potency: 14.1 µM (active)
[3]
  Potency: inactive
[6]
  Potency: inactive

## O=C1OC2(c3ccccc31)c1ccc(O)c(Br)c1Oc1c2ccc(O)c1Br
[1]
  Potency: inactive
[2]
  Potency: inactive
[3]
  Potency: inactive
[5]
  Potency: inactive
[6]
  Potency: inactive
[8]
  Potency: inactive

## Clc1cccc(Cl)n1
[1]
  Potency: inactive
[2]
  Potency: inactive
[3]
  Potency: inactive
[4]
  Potency: inactive
[5]
  Potency: inactive
[6]
  Potency: inactive

## CCCCNc1ccc(NCCCC)c2c1C(=O)c1ccccc1C2=O
[1]
  activity, negative = cytotoxicity: -0.683% [at 19 µM]
[2]
  activity change, negative = inhibition: -8.88% [at 19 µM]
[3]
  viability change, negative = cytotoxic: -8.5% [at 15.8 µM]
[4]
  activation: 10.8% [at 15.8 µM]
[5]
  activity change, negative = cytotoxicity: 10.1% [at 15.8 µM]
[6]
  activity change, negative = cytotoxicity: 0.361% [at 19 µM]
[8]
  activity, negative = inhibition: -19% [at 19 µM]

## COCCC(=O)OC
[1]
  Potency: inactive
[2]
  Potency: inactive
[3]
  Potency: inactive
[4]
  Potency: inactive
[6]
  Potency: inactive

## ClC(c1ccccc1)(c1ccccc1)c1ccccc1
[1]
  Potency: inactive
[2]
  Potency: inactive
[3]
  Potency: inactive
[9]
  Potency: inactive
[5]
  Potency: inactive
[6]
  Potency: inactive
[8]
  Potency: inactive

## Cc1ccc(S(=O)(=O)C(I)I)cc1
[1]
  Potency: 17.2 µM (active)
[2]
  Potency: 6.11 µM (active)
[3]
  Potency: 17.4 µM (active)
[5]
  Potency: 12.3 µM (active)
[6]
  Potency: 43.3 µM (active)
[8]
  Potency: 9.69 µM (active)

## CCc1c(C)cc(N)c(CC)c1N
[1]
  Potency: inactive
[2]
  Potency: inactive
[3]
  Potency: inactive
[4]
  Potency: inactive
[5]
  Potency: inactive
[6]
  Potency: inactive

## CC(C)(c1ccc(Oc2ccc(N)cc2)cc1)c1ccc(Oc2ccc(N)cc2)cc1
[1]
  Potency: 61.1 µM (active)
[2]
  Potency: 61.1 µM (active)
[3]
  Potency: inactive
[5]
  Potency: inactive
[6]
  Potency: inactive
[8]
  Potency: inactive

## CCc1cccc(C)c1N(C(=O)C(=O)O)C(C)COC (stereo not given)
[1]
  Potency: inactive
[2]
  Potency: inactive
[3]
  Potency: inactive
[4]
  Potency: inactive
[6]
  Potency: inactive
[8]
  Potency: inactive

## CCN(CC)c1ccc(N=Nc2ccccc2)cc1
[1]
  Potency: inactive
[2]
  Potency: inactive
[3]
  Potency: inactive
[5]
  Potency: 19.5 µM (active)
[8]
  Potency: inactive

## Cc1ccc(N=Nc2c(O)ccc3ccccc23)c(C)c1
[1]
  Potency: inactive
[2]
  Potency: inactive
[3]
  Potency: inactive
[9]
  Potency: inactive
[5]
  Potency: inactive
[6]
  Potency: inactive
[8]
  Potency: inactive

## CC(C)(C)C1=CC(=O)C(C(C)(C)C)=CC1=O
[1]
  Potency: inactive
[2]
  Potency: 10.6 µM (active)
[3]
  Potency: inactive
[9]
  Potency: inactive
[6]
  Potency: inactive

## CC(C)=NNC(N)=S
[1]
  Potency: inactive
[2]
  Potency: inactive
[3]
  Potency: inactive
[6]
  Potency: inactive

## CCCCCCCCSCc1cc(C)c(O)c(CSCCCCCCCC)c1
[1]
  Potency: inactive
[2]
  Potency: 61.1 µM (active)
[6]
  Potency: inactive

## Oc1ccc(Cl)cc1C1CCCC1
[10]
  Potency: inactive
[1]
  Potency: inactive
[2]
  Potency: inactive
[4]
  Potency: 11 µM (active)
[6]
  Potency: inactive

## NCc1cccc(C2CCN(C(=O)c3ccc(C#Cc4ccccc4F)o3)CC2)c1
[10]
  Potency: 54.9 µM (active)
[7]
  Potency: 34.7 µM (active)
[1]
  Potency: 43.3 µM (active)
[2]
  Potency: 34.4 µM (active)
[3]
  Potency: 54.9 µM (active)
[6]
  Potency: 68.6 µM (active)
[8]
  Potency: 54.5 µM (active)

## COc1cc2ncnc(Nc3cccc(Cl)c3)c2cc1OC
[1]
  activity, negative = cytotoxicity: -2.63% [at 19 µM]
[2]
  activity change, negative = inhibition: -11.5% [at 19 µM]
[4]
  activation: -15.1% [at 15.8 µM]
[5]
  activity change, negative = cytotoxicity: -0.839% [at 15.8 µM]
[6]
  activity change, negative = cytotoxicity: 0.617% [at 19 µM]

## N#Cc1nc(Cl)c(Cl)c(Cl)c1Cl
[10]
  Potency: 11 µM (active)
[7]
  Potency: 19.5 µM (active)
[1]
  Potency: 1.93 µM (active)
[2]
  Potency: 2.73 µM (active)
[5]
  Potency: 15.5 µM (active)

## C=C1C(CCl)(CCl)C2(Cl)C(Cl)C(Cl)C1(Cl)C2(Cl)Cl (stereo not given)
[10]
  Potency: 21.6 µM (active)
[7]
  Potency: 48.4 µM (active)
[1]
  Potency: 60.4 µM (active)
[2]
  Potency: 48 µM (active)
[3]
  Potency: 43.1 µM (active)
[6]
  Potency: inactive

## O=C(O)CN(CCCN(CC(=O)O)CC(=O)O)CC(=O)O
[1]
  activity, negative = cytotoxicity: 3.4% [at 19 µM]
[2]
  activity change, negative = inhibition: -18.7% [at 19 µM]
[9]
  activation: 3.51% [at 15.8 µM]
[4]
  activation: 0.262% [at 15.8 µM]
[5]
  activity change, negative = cytotoxicity: -1.37% [at 15.8 µM]
[6]
  activity change, negative = cytotoxicity: 0.537% [at 19 µM]

## C[C@H]1O[C@@H](O[C@H]2CC[C@@]3(C)[C@H](CC[C@@H]4[C@@H]3C[C@@H](O)[C@]3(C)[C@@H](C5=CC(=O)OC5)CC[C@]43O)C2)C[C@H](O)[C@@H]1O[C@H]1C[C@H](O)[C@H](O[C@H]2C[C@H](O)[C@H](O[C@@H]3O[C@H](CO)[C@@H](O)[C@H](O)[C@H]3O)[C@@H](C)O2)[C@@H](C)O1
[10]
  Potency: 0.298 µM (active)
[7]
  Potency: 0.338 µM (active)
[1]
  Potency: inactive
[2]
  Potency: inactive
[9]
  Potency: inactive
[6]
  Potency: inactive

## COc1cc([C@@H]2c3cc4c(cc3[C@@H](O[C@@H]3O[C@@H]5CO[C@@H](C)O[C@H]5[C@H](O)[C@H]3O)[C@H]3COC(=O)[C@H]23)OCO4)cc(OC)c1O
[10]
  Potency: 21.6 µM (active)
[7]
  Potency: inactive
[1]
  Potency: inactive
[2]
  Potency: 27 µM (active)
[6]
  Potency: inactive
[8]
  Potency: 67.8 µM (active)
